In the supplement of paper PMC6555819 one finds PBM binding z-score data, which are given here for seven sequences.

Assay in all cases: PBM binding z-score (relative to random genomic background probes); higher = stronger binding; sequences stand for … in GC…GCGATTGACAGCGTAGAATGAAGG
Assay [1] has as its system FXR:RXRa (NR concentration 270 nM, RXRa partner concentration 90 nM). The essentials:
(§1)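 Each nuclear receptor dimer, without ligand, was incubated for 1 h on custom Agilent 4×180K protein-binding microarrays. Binding was detected with antibodies against each partner (one per run), and scanned fluorescence was regression-normalized. The binding z-scores are referenced to random human genomic background probes.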

The test system of assay [2] is LXRa:RXRa (NR concentration 270 nM, RXRa partner concentration 90 nM). The essentials:
as §1

For assay [3], the system named is LXRa homodimer (NR concentration 270 nM). The essentials: as §1
Assay [4] has as its system LXRb:RXRa (NR concentration 270 nM, RXRa partner concentration 90 nM). The essentials:
as §1

The test system of assay [5] is LXRb homodimer (NR concentration 270 nM). The essentials:
as §1

The test system of assay [6] is PPARa:RXRa (NR concentration 270 nM, RXRa partner concentration 90 nM). The essentials:
as §1

In assay [7] the test system is PPARg:RXRa (NR concentration 180 nM, RXRa partner concentration 90 nM). The essentials:
as §1

The test system of assay [8] is PPARg:RXRa 270nM:90nM, anti-RXR (NR concentration 270 nM, RXRa partner concentration 90 nM). The essentials:
as §1

For assay [9], the system named is PPARg:RXRa 30nM:10nM, anti-RXR (NR concentration 30 nM, RXRa partner concentration 10 nM). The essentials:
as §1

In assay [10] the test system is PPARg:RXRa 90nM:30nM, anti-RXR (NR concentration 90 nM, RXRa partner concentration 30 nM). The essentials:
as §1

Assay [11] deals with PPARg:RXRa DBDmut IVT, anti-RXR (DBD mutation: RXRa K156A/R161A, NR concentration 270 nM, RXRa partner concentration 90 nM). The essentials: as §1
In assay [12] the test system is PPARg:RXRa IVT, anti-PPARg (NR concentration 270 nM, RXRa partner concentration 90 nM). The essentials:
as §1

Assay [13] concerns PPARg DBDmut:RXRa IVT, anti-PPARg (DBD mutation: PPARg1 K132A/R137A, NR concentration 270 nM, RXRa partner concentration 90 nM). The essentials:
as §1

The subject of assay [14] is PPARg DBDmut IVT, anti-PPARg (DBD mutation: PPARg1 K132A/R137A, NR concentration 270 nM). The essentials: as §1
For assay [15], the system named is PPARg homodimer (NR concentration 180 nM). The essentials:
as §1

Assay [16] relates to PXR:RXRa (NR concentration 270 nM, RXRa partner concentration 90 nM). The essentials:
as §1

For assay [17], the system named is PXR homodimer (NR concentration 270 nM). The essentials: as §1
Assay [18] concerns RARa:RXR (NR concentration 270 nM, RXRa partner concentration 90 nM). The essentials: as §1
Assay [19] concerns RARa homodimer (NR concentration 270 nM). The essentials:
as §1

In assay [20] the test system is RARb:RXRa (NR concentration 270 nM, RXRa partner concentration 90 nM). The essentials: as §1

As to GGCACGAGGGCAAAGTTGATAGCATCTGTCGACG, the PBM binding z-score in [1] is 1.44; in assay [2], 1.01; in assay [3], -0.378; in assay [4], 0.776; in [5], -0.874; in assay [6] it was 3.29. In addition, the PBM binding z-score was found to be 6.13 in assay [7]; 6.24 in [8]; 4.26 in assay [9]; 6.86 in assay [10]; 2.51 in assay [11]; 2.98 in assay [12]. Also, the PBM binding z-score is -0.61 in [13]; -0.775 in [14]; 0.977 in assay [15]; 1.11 in [16]; 0.289 in assay [17]; 1.56 in assay [18]. Also, the PBM binding z-score in [19] is -0.644; in assay [20] it was 2.54.

For the sequence GATACAGGGTCAAGGACAGAGTACGCGTATTGAT, the PBM binding z-score in assay [1] turned out to be 6.59; in [2], 4.45; in assay [3] it was 0.185; in [4], 4; in [5], 0.413; in assay [6] it was 5.54. Besides, the PBM binding z-score amounted to 5.7 in assay [7]; 5.61 in assay [8]; 2.93 in assay [9]; 4.51 in assay [10]; 3.11 in [11]; 3.89 in assay [12]. For the same sequence, the PBM binding z-score in assay [13] stood at 1.4; in [14] it was 0.618; in assay [15], 2.51; in assay [16] it was 3.92; in assay [17], 0.786; in [18], 4.72. The PBM binding z-score turned out to be 1.69 in [19] and 4.52 in assay [20].

With ATCGAAAGGTCGAGGTGAGGATAGAGAAAGGGAA, the PBM binding z-score in assay [1] amounted to 4.33; in assay [2] it was 3.16; in assay [3] it was 0.082; in [4] it was 2.64; in assay [5], 0.457; in assay [6] it was 4.44. Besides, the PBM binding z-score in assay [7] was 3.06; in assay [8] it was 3.83; in assay [9], 1.33; in assay [10] it was 2.81; in [11], 0.551; in assay [12], 2.41. Also, the PBM binding z-score in assay [13] turned out to be 1.29; in [14] it was 0.836; in assay [15] it was 1.63; in assay [16] it was 2.46; in [17], 0.644; in assay [18] it was 3.16. Moreover, the PBM binding z-score in [19] stood at 0.718; in assay [20], 4.06.

With TCTAGTTGGTCACAGGTCACACACTCGAAATGCG, the PBM binding z-score in [1] was 2.89; in assay [2] it was 2.92; in assay [3] it was 1.82; in assay [4], 3.13; in assay [5], 0.99; in [6] it was 4.37. The PBM binding z-score in assay [7] was 7.08; in assay [8] it was 6.5; in [9], 6.07; in assay [10] it was 7.04; in [11], 3.01; in assay [12], 4.53. The PBM binding z-score in assay [13] is 1.58; in [14], 1.96; in assay [15], 2.52; in [16], 3.06; in [17] it was 0.924; in assay [18], 3.51. Further, the PBM binding z-score is 1.49 in assay [19] and 3.33 in assay [20].

For the sequence TTACCTAGGTGAGCTGAGGTCGTTGATCCAACTC, the PBM binding z-score in assay [1] is 0.355; in [2] it was 0.722; in assay [3] it was -0.414; in assay [4], 0.389; in assay [5], -0.985; in assay [6] it was 1.68. Moreover, the PBM binding z-score in assay [7] came out at 0.522; in assay [8], 1.09; in [9], 0.135; in assay [10] it was 0.445; in assay [11], 3.01; in assay [12], 3.01. Besides, the PBM binding z-score is -0.362 in assay [13]; 0.266 in [14]; 0.32 in [15]; 3.55 in assay [16]; 0.214 in assay [17]; 1.94 in assay [18]. The PBM binding z-score in assay [19] was -1.28; in assay [20] it was 0.93.

ACTTACGGGTCAACGAGGCTATAGCACGCGTATA: the PBM binding z-score in [1] amounted to 7.11; in assay [2], 4.24; in assay [3], 0.0789; in assay [4], 3.85; in [5], 0.747; in assay [6] it was 5.82. The PBM binding z-score amounted to 5.21 in [7]; 4.87 in [8]; 1.81 in assay [9]; 3.64 in assay [10]; 3.07 in assay [11]; 3.98 in assay [12]. Moreover, the PBM binding z-score in assay [13] came to 0.121; in [14] it was 1.38; in assay [15], 1.92; in assay [16] it was 3.59; in [17], 0.421; in assay [18] it was 4.16. Besides, the PBM binding z-score in assay [19] worked out at 0.515; in assay [20] it was 4.01.

GCTGCTAGGTGAGGTTGGTCAGCTAACGGGTACG: the PBM binding z-score in assay [1] is -0.483; in [2], -0.442; in [3], -0.661; in assay [4] it was -0.672; in [5] it was -0.761; in [6] it was -0.326. The PBM binding z-score in assay [7] was -0.331; in assay [8], -0.69; in [9] it was -1.04; in assay [10], -0.961; in [11], 2.07; in assay [12], 0.995. Moreover, the PBM binding z-score is -0.621 in [13]; -0.843 in [14]; -0.464 in [15]; -0.499 in [16]; -0.63 in [17]; -0.358 in assay [18]. Moreover, the PBM binding z-score in [19] is -0.904; in assay [20], 0.502.
